The campaign covered roughly 370,000 compounds. About 2,600 (0.7%) were called active.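 How the source made its calls: active means inhibition above a cutoff: mean of compounds within the control limits plus 3 SD of those (cut at about 17% in these data); inactive means the rest.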 For the sample, actives were picked, then their nearest neighbours and some compounds at random.
target: Sialate O-acetylesterase (Homo sapiens) (UniProt Q9HAT2); experiment: blockers of sialate O-acetylesterase activity-probe labeling – biochemical, fluorescence polarization, FP-Rh probe, 1536-well HTS, primary screen (AID 1053197); conditions: SIAE FP-Rh probe binding, at 9.66 µM, active compounds read high;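 further: 0% = plate median of compound wells and 100% = probe without SIAE protein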
Sequence (Q9HAT2 whole entry, looked up): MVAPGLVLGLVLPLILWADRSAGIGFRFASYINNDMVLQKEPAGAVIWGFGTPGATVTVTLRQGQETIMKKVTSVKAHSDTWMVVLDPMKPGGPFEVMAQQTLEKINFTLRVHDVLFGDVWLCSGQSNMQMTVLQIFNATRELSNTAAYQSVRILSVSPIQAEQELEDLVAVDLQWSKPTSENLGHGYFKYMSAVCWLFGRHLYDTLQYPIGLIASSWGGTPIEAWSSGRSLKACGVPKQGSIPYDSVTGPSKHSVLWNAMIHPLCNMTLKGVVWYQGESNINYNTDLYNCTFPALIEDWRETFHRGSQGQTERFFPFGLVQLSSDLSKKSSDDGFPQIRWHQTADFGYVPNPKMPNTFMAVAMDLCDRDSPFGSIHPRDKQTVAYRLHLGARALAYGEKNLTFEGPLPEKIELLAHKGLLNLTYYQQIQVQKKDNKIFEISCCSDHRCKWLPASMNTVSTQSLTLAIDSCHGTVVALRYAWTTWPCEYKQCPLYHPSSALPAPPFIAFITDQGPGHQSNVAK

Structure (SMILES)	inhibition
O=C(Nc1ccccc1N1CCCC1)c1ccc(F)c(S(=O)(=O)N2CCOCC2)c1	20.5% (active)
CCCCn1c(N)c(N(CC(C)C)C(=O)CN(C)S(=O)(=O)c2ccc(F)cc2)c(=O)[nH]c1=O	2.93% (inactive)
COC(=O)C1CN(CC(C)C)CCS(=O)(=O)N1Cc1ccc(F)cc1 (stereo unspecified)	-0.32% (inactive)
CCC1(C)COC(c2ccc(OC)c(OC)c2)OC1 (stereo unspecified)	-0.64% (inactive)
CN[C@H]1C[C@H]2c3cc(N4CCOCC4)ccc3CCN2C[C@H]1[C@H](C)O	3.31% (inactive)
O=C(N1CCOCC1)N1CC[C@H]2[C@H](CCCN2Cc2ccc(F)cc2)C1	0.67% (inactive)
COc1ccc(-n2c(SCC(=O)Nc3ccccc3-c3ccccc3)nnc2-c2cccnc2)cc1	4.69% (inactive)
COC(=O)[C@H](C(C)C)N(CCCc1cn(Cc2ccccc2)nn1)S(=O)(=O)c1ccc(F)cc1Br	-3.32% (inactive)
CCOC(=O)C(=O)N(Cc1ccccc1)c1ccccc1C(=O)Nc1cc(OC)ccc1OC	-7.2% (inactive)
CCOC(=O)[C@]12CCCCC/C=C\1N(Cc1ccc(OC)cc1)C(=O)[C@H]2CC(=O)NCCCN1CCCC1=O	4.21% (inactive)
Clc1ccc(-n2c(SC/C=C/c3ccccc3)nnc2-c2ccco2)cc1	6.61% (inactive)
O=C(COc1ccc(Cl)cc1)NCCSc1ccccc1	0.9% (inactive)
Cc1ccc(C(=O)N(Cc2ccccn2)CC2CCCO2)cc1 (stereo unspecified)	-2.59% (inactive)
O=S(=O)(c1ccc(Br)cc1)N1CCC(c2nc3ccccc3[nH]2)CC1	-5.23% (inactive)
O=C(CSc1nc2ccccc2s1)NN=Cc1ccc(O)cc1O	7.21% (inactive)
CS(=O)(=O)N1CCN(C(=O)CSc2ccccc2)CC1	-3.36% (inactive)
CC(NCc1ccco1)C(=O)N1CCCCC1 (stereo unspecified)	5.06% (inactive)
COc1ccc(-c2cc(-c3nnc(SCC(=O)Nc4cccc5ccccc45)n3N)[nH]n2)cc1	1.67% (inactive)
Cc1nc2cc(NCc3cccs3)ccc2n1C	82.8% (active)
COc1ccc2[nH]c(=S)cc(C)c2c1	23.9% (active)
CCOC(=O)N1CCN(C(=O)C[C@@H]2C(=O)N(CCc3ccc(Cl)cc3)C3=CCCC[C@]32C(=O)OCC)CC1	2.23% (inactive)

Structure (SMILES)	inhibition
Cc1cccc(Cn2c(N3CCN(c4ccccc4)CC3)nc3c2c(=O)n(C)c(=O)n3C)c1	-1.65% (inactive)
C[C@@H]1CN([C@@H](C)CO)C(=O)c2cccc(NC(=O)Nc3cccc4ccccc34)c2O[C@H]1CN(C)S(=O)(=O)c1ccccc1F	-1.21% (inactive)
O=S(=O)(c1ccccc1)N1CCC(c2nc3ccccc3o2)CC1	6.75% (inactive)
O=C(N/N=C/c1ccc(O)c2ccccc12)c1cccnc1	18.7% (active)
COc1ccc(Cn2ccc3ccc(-c4ccc5ccn(Cc6ccccc6C)c5c4)cc32)cc1	1.75% (inactive)
O=C(NCc1ccco1)/C(=C/c1cccc([N+](=O)[O-])c1)NC(=O)c1ccco1	-7.3% (inactive)
Cc1ccc(Cn2cc(COC(=O)N(C)Cc3ccccc3)nn2)cc1	2.24% (inactive)
COc1ccc(C2CC(c3cccc(OC)c3)=NN2c2ccc(S(N)(=O)=O)cc2)cc1 (stereo unspecified)	6.8% (inactive)
COP(=O)(O)CNC(=O)OCc1ccccc1	0.82% (inactive)
COC(=O)CC1CCc2cc(C)cc(C(CC(C)C)NC(=O)[C@H](CC(C)C)NC(=O)OCc3ccccc3)c2O1 (stereo partly specified)	4.19% (inactive)
C=CCOC/C=C/C#CCN(CC=C)Cc1ccc(OC)cc1OC	-0.76% (inactive)
CN(C)[C@H]1CCN(c2cccc3c2S(=O)(=O)N2CC[C@H](C2)O3)C1	-4.89% (inactive)
COc1ccc(C2OCC3(CO2)SC(=O)NC3=O)cc1OC (stereo unspecified)	17.2% (active)
CCOC(=O)N1CCN(C(=O)CSc2ccc(Cl)cc2)CC1	19% (active)
CC(=O)Nc1ccc(C(=O)CSc2nnc(Cc3ccccc3)o2)cc1	-1.29% (inactive)
O=C(CSc1nc2ccccc2n1Cc1ccccc1Cl)N/N=C\c1c[nH]c2ccccc12	-8.22% (inactive)
COc1ccccc1OCC(=O)OCn1c(SC)nnc(C)c1=O	-6.49% (inactive)
NCCCNC(=S)NCCCN(Cc1ccc(Cl)cc1)c1ccc(Br)cn1	-4.09% (inactive)
COc1ccc(C2CC=C(C(=O)O)C(c3ccccc3F)N2S(=O)(=O)c2ccc(C)cc2)cc1OC (stereo unspecified)	-2.16% (inactive)
COc1ccc(N2CCN(c3ccc([N+](=O)[O-])nc3)CC2)cc1	27.9% (active)
COc1ccc(OC)c(CN2CCN(C(=O)CNC(=O)c3cc(C)cc(C)c3)CC2)c1	21.8% (active)

Structure (SMILES)	inhibition
O=C(NCc1cccnc1)c1ccc2nc([C@@H]3O[C@H](CO)[C@H](O)[C@H](O)[C@H]3O)[nH]c2c1	-0.84% (inactive)
CCOc1ccc(/C=N/OCC(=O)NCc2cccs2)cc1	-7.11% (inactive)
O=C(CSc1nnc(-c2ccccn2)n1-c1ccccc1)Nc1ccc2cn[nH]c2c1	1.79% (inactive)
Cc1ccc(-n2c(COc3ccccc3)nnc2SCC(=O)Nc2ccc3c(c2)OCCO3)cc1	-2.64% (inactive)
CNCC(O)c1ccc(O)c(O)c1 (stereo unspecified)	4.81% (inactive)
O=C1CCCC(O)=C1N=Nc1ccc(S(=O)(=O)N2CCOCC2)cc1	32.3% (active)
O=C(CSc1nnc(COc2ccccc2)n1-c1ccc(Cl)cc1)Nc1ccc2c(c1)OCO2	-2.77% (inactive)
C=CCN1C(=O)[C@H](CC(=O)NCCCN2CCCC2=O)[C@@]2(C(=O)OCC)CCCC=C12	4.17% (inactive)
CC(=O)Nc1cccc(Nc2ccc(C#N)cc2)c1	7.95% (inactive)
COc1ccc(-n2c(SCC(=O)Nc3ccc(C)c(Cl)c3)nc3ccccc3c2=O)cc1	-5.2% (inactive)
CCCCC[C@H](C)N1C[C@@H](COCc2ccccc2)Oc2cc(N3CC[C@@H](N(C)C)C3)ccc2S1(=O)=O	23.3% (active)
CNS(=O)(=O)c1ccc2c(c1)[nH]c(=S)n2C	18.6% (active)
O=C(CNS(=O)(=O)c1ccccc1F)N1CCN(c2ccccn2)CC1	2.08% (inactive)
CCOC(=O)C1(Cc2ccccc2)CCN(Cc2cn(C(C)=O)c3ccccc23)CC1	-0.8% (inactive)
Cc1cc(NS(=O)(=O)c2ccc(NC(=O)CSc3nnc(SCc4ccc(F)cc4)s3)cc2)nc(C)n1	-8.85% (inactive)
O=C(NCc1ccco1)/C(=C\c1cccc([N+](=O)[O-])c1)NC(=O)c1ccco1	-0.85% (inactive)
O=C(COC(=O)c1c(Cl)cccc1Cl)Nc1cccc(S(=O)(=O)NC2=NCCCCC2)c1	-8.81% (inactive)
CC(C)=CCCC1(C)C=Cc2c(ccc3c2[nH]c2cc(O)c(C)cc23)O1 (stereo unspecified)	20.8% (active)
CCCC[C@H](C(=O)N(CC)c1ccccc1)[C@@H](O)c1ccc2ccccc2c1	-0.99% (inactive)

— PubChem BioAssay AID1053197 (The Scripps Research Institute Molecular Screening Center, 2014)
